# Rows were chosen to be rich in hits. Some 3.4% of all compounds tested hit in one or more screens of this group.
# FBW7 act: human FBW7 E3 ligase activation, primary screen; Q969H0; AlphaScreen FBW7–phospho-cyclin E peptide binding, activator screen; normalized activity (activation), % at 26.1 µM; hit rate 0.13% among 650,000; AID 1259310; in the data active = normalized activity above about 1.9%;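 also: purified mutant Fbw7 with reduced substrate affinity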
# Target sequence (Q969H0 whole entry, looked up): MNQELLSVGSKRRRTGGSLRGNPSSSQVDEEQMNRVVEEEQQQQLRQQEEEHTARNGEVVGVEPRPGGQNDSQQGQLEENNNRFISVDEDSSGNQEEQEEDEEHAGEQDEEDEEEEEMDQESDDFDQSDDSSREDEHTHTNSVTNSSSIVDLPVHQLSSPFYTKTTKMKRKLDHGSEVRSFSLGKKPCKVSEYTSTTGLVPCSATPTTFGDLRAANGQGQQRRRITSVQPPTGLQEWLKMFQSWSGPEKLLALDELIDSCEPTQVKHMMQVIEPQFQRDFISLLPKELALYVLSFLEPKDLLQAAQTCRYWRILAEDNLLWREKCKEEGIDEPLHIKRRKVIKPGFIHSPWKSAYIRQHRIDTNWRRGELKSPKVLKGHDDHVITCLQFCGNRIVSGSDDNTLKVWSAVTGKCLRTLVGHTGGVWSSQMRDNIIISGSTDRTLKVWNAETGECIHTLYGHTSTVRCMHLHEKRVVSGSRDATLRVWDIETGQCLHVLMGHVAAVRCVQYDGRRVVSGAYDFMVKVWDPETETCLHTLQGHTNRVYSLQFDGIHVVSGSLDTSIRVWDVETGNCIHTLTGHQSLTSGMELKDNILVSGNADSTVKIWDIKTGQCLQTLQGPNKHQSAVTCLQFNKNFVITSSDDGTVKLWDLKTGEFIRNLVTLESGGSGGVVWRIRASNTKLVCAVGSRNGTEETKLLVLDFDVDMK
# MITF inh: blocks human microphthalmia-associated transcription factor; inhibition, % at 2.6 µM; AID 1259374; O75030; AlphaScreen MITF homodimerization, bead proximity signal; hit rate 0.91% among 650,000; in the data active = inhibition above about 50%;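 also: 0% = vehicle wells with protein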
# TEAD-YAP inh: TEAD-YAP interaction inhibition; HEK-TIYL cells, TEAD-Gal4/YAP UAS-luciferase luminescence; inhibition, % at 9.12 µM; hit rate 1.4% among 640,000; in the data active = inhibition above about 32%;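 also: 0% = median of test compound wells and 100% = reference inhibitor wells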
# GPR151 ag: human GPR151 activation; activation, % at 11.2 µM; PathHunter beta-arrestin GPR151 cells, luminescence; hit rate 1% among 650,000; in the data active = activation above about 4.9%;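 also: 0% = median of compound wells and 100% = cells with positive control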
# MITF inh conf: human MITF inhibition, confirmation | shares compounds with MITF inh | inhibition, % at 2.6 µM | AlphaScreen MITF homodimerization, biotin/His-MITF beads | hit rate 16% among 4,700 | AID 1259372;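 active = inhibition above a cutoff derived from the DMSO control wells, cut at about 28% in these data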;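 also: 0% = MITF dimer wells with DMSO only; inhibitors lower the bead chemiluminescence by keeping MITF from dimerizing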
# AlphaScreen DR: optically interferes with AlphaScreen signal in dose response | shares compounds with MITF inh | AlphaScreen optical interference counterscreen, cell-free | IC50, µM | hit rate 6% among 480; call rule not given here
# AS interf ctr: counter-screen: compounds optically interfering with AlphaScreen | hit rate 7.6% among 4,700 | inhibition, % at 2.6 µM | LysRS AlphaScreen counterscreen, signal interference, triplicate | shares compounds with MITF inh | AID 1259376;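 active = inhibition above a cutoff derived from the DMSO control wells, cut at about 30% in these data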
# * = called active by the depositor; . = no result shown.
SMILES,FBW7 act,MITF inh,TEAD-YAP inh,GPR151 ag,MITF inh conf,AS interf ctr,others
CN1CCN(S(=O)(=O)c2ccc(NS(=O)(=O)c3cccc4nonc34)cc2)CC1,0,8,-3,1,.,.,
CC(C)Nc1nc(N2CCCC2)nc(N2CCCC2)n1,0,4,-3,0,.,.,
COc1cc([N+](=O)[O-])ccc1N=Cc1c(O)[nH]c2ccccc12,0,-7,-1,-1,.,.,
C=CCc1cc(C)ccc1OCCCNCCOC,0,58*,-1,-1,-11,-7,
CN1CCC(NCc2ccc(F)cc2)CC1,0,57*,-15,3,-3,-3,
CCCN(CCC)S(=O)(=O)c1ccc(OCC)c2ccccc12,1,65*,7,0,1,10,
COc1ccccc1NC(=O)CC(C(=O)O)N(C)C (stereo not given),0,15,9,3,.,.,
CCCCOc1ccc(CN(C)C2CCN(C)CC2)cc1,0,-3,16,-1,.,.,
O=C(Cc1ccccc1F)Nc1ccc2c(c1)CN(C(=O)c1csnn1)CC2,0,-10,-10,-2,.,.,
CCOC(=O)c1c(NC(=O)CSc2nnc(CNC(=O)c3cccc(F)c3)n2C)sc2c1CCC2,0,5,1,0,.,.,
COc1cc(CN2CCN(C(=O)c3ccc(F)cc3)CC2)cc(OC)c1O,0,53*,0,0,-5,2,
COc1ccc(CN2CCCC(C(=O)N3CCCCC3)C2)c(OC)c1OC (stereo not given),0,75*,8,0,-14,-11,
COc1ccc(NC(=O)CC(NCc2ccccn2)C(=O)O)cc1 (stereo not given),0,110*,-15,4,107*,100*,
Cc1cc(Cl)ccc1OCC(=O)Nc1ccc(Cl)cn1,0,9,-29,0,.,.,
COc1cc(Nc2nc(Nc3ncccn3)nc3c2ncn3-c2ccsc2)cc(OC)c1OC,0,3,10,2,.,.,
CCOC(=O)N1CCN(S(=O)(=O)c2ccc(C(=O)Nc3ccc(-c4nc5ccc(C)cc5s4)cc3)cc2)CC1,0,53*,-4,0,-22,-2,
COc1ccc(CN2CCN(S(C)(=O)=O)CC2)cc1Br,0,70*,10,0,5,16,
C=CCNCCOc1ccc(C(C)(C)C)cc1C,0,51*,10,1,-12,5,
Cc1ccc(S(=O)(=O)N2CCN(Cc3ccccc3C(F)(F)F)CC2)cc1,0,67*,-38,2,4,12,
O=C(c1cccs1)N1CCN(c2ccc([N+](=O)[O-])cc2F)CC1,0,62*,-1,-1,3,-1,
COC(=O)c1ccccc1S(=O)(=O)N1CCCC(C(=O)c2ccc(OC)cc2C)C1 (stereo not given),1,7,3,-1,.,.,
CS(=O)(=O)NN1C(=O)c2ccccc2NC1c1ccccn1 (stereo not given),0,-1,1,-1,.,.,
CC(=O)C1C(c2ccc(F)cc2)C2C(C)=NN=C2CC1(C)O (stereo not given),0,12,9,1,.,.,
COc1cc(/C=C2\C(=O)N(c3ccc(C(=O)OC(C)C)cc3)N=C2C)ccc1O,0,2,-14,-1,.,.,
Cc1ccc(C(C)C)cc1OCCCCN1CCOCC1,0,79*,10,1,-7,-6,
SMILES,FBW7 act,MITF inh,TEAD-YAP inh,GPR151 ag,MITF inh conf,AS interf ctr,others
CCc1ccc(CN2CCN(C3CCCC(C)C3)CC2)cc1 (stereo not given),0,64*,-3,-2,0,-1,
COc1ccc(-c2cc(C(F)(F)F)nc(S(=O)(=O)CCCC(=O)Nc3ccc(F)c(Cl)c3)n2)cc1OC,0,76*,1,0,-6,6,
C=CCNCCOCCOc1cccc(OCC)c1,0,13,-2,1,.,.,
CCOc1cccc(/C=N/NS(=O)(=O)c2ccc(Br)cc2)c1O,0,-8,-1,0,.,.,
COc1cccc(C2CC(c3cccs3)=NN2C(=O)CSc2nnc(CNC(=O)c3ccccc3)n2-c2ccccc2)c1OC (stereo not given),1,70*,3,0,-11,0,
C=CCc1cc(OC)ccc1OCCN1CC(C)OC(C)C1 (stereo not given),0,64*,-1,0,20,36*,
CC(=O)Nc1ccc(C(C(F)(F)F)(C(F)(F)F)C(F)(F)F)cc1,0,11,9,-1,.,.,
CCCN1CCC(NCc2ccccc2C(F)(F)F)CC1,0,55*,9,0,-3,-2,
COc1cccc(OC)c1C(=O)N1CCN(Cc2ccccc2C)CC1,0,71*,1,-1,8,-6,
Cc1cc(OC(=O)c2cccc([N+](=O)[O-])c2)ccc1N1C(=O)CCC1=O,0,70*,-2,0,3,9,
CCOC(=O)C1=C(C)OC(N)=C(C#N)C1c1cccs1 (stereo not given),0,6,-3,-2,.,.,
C/C=N/NC(=O)c1cccc([N+](=O)[O-])c1,0,7,-12,2,.,.,
CC1c2cccn2CCN1C(=O)CCC1(Cc2cccs2)CCC(=O)N1 (stereo not given),0,4,13,1,.,.,
O=C(CN1CCN(c2ccccc2)CC1)Nc1c2c(nc3c1CCC3)CCCC2,0,2,-6,0,.,.,
COCCCNC(=O)/C(C#N)=C/c1ccc(-c2ccc(Cl)c(C(=O)O)c2)o1,0,58*,1,0,46*,19,AlphaScreen DR=>6.5
COc1ccc(OC)c([C@@H]2Nc3ccc(C(=O)O)cc3[C@@H]3C=CC[C@@H]32)c1,0,31,-7,-1,.,.,
Cc1nn(C(=O)c2ccc3c(c2)OCO3)c(N)c1-c1ccccc1,0,52*,-32,-2,2,6,
COc1cccc(OC)c1C(=O)N1CCN(Cc2ccncc2)CC1,0,75*,2,1,-12,-5,
CCOC(=O)c1[nH]c(C)c(CNc2ccccc2)c1C,0,60*,2,-1,27,12,
O=C(C1CCN(Cc2cccc(O)c2)CC1)N1CCN(Cc2ccccc2)CC1,0,48,4,0,.,.,
CC(C)(C)c1ccc(OCCn2cncn2)c(Cl)c1,0,58*,-10,-1,32*,18,AlphaScreen DR=>6.5
CC(=O)c1cccc(-c2nc(Nc3ccccc3)c3[nH]cnc3n2)c1,0,-4,1,4,.,.,
O=C(N/N=C/c1cccc2cccnc12)c1cccc([N+](=O)[O-])c1,0,53*,5,-3,56*,100*,
COc1ccc(CN2CCN(C(=O)c3cccc(F)c3)CC2)cc1Br,0,59*,3,-1,15,15,
Clc1ccc(CN2CCN(C3CCCCCC3)CC2)cc1,1,74*,-3,0,-5,3,
Cc1cc(C(=O)N/N=C/c2ccc(O)c(O)c2O)c(C)n1-c1ccccc1,-1,39,7,1,.,.,
Cc1cc(N2CCCCC2)nc2ccc(NC(=O)c3cccnc3)cc12,1,53*,-6,0,-7,0,
O=C(COc1ccc(S(=O)(=O)N2CCCCC2)cc1)Nc1cccc(C(F)(F)F)c1,0,3,13,2,.,.,
COc1cc(OC)cc(C(=O)N2CCN(Cc3ccccc3[N+](=O)[O-])CC2)c1,0,61*,7,-2,-4,9,
COc1ccc(Nc2nc(-c3cccs3)cs2)c(OC)c1,0,71*,-66,0,5,14,

# Screening results as filed in PubChem BioAssay.
